Screening results: PubChem, National Center for Advancing Translational Sciences (NCATS)
Rows were chosen to be rich in hits. Some 19% of all compounds tested hit in one or more screens of this group.
uPA surface inh – inhibitors of cell surface uPA generation. cell surface uPA generation assay, qHTS. Potency, µM (highest dose often 38.3 µM), without a hit: top-dose activity change, negative = inhibition, usual class: inhibitors. 0.31% of 330,000 active; active = well fitted inhibition curve with a large enough effect; inconclusive = small, poorly fitted or top-dose-only effect; inactive = no such curve, though single readings can be large or run the other way; tested in mouse RAW 264.7 cells; also: potency is read from the fitted curve at half-maximal effect; nearly all actives have a fitted effect of over 55% in size
HT1080NT lethal – kills 2HG-producing HT-1080-NT fibrosarcoma cells | Potency, µM (highest dose often 46.1 µM), without a hit: top-dose activity, negative = less viability, usual class: cytotoxic | HT-1080-NT fibrosarcoma viability, CellTiter-Glo ATP luminescence, 48 h | AID 686970 | 1.6% of 360,000 active;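 also: NT is the 2HG producing partner of a matched IDH1 knockdown line; potency is read from the fitted curve at half-maximal effect; 0% = DMSO-treated cells and -100% = media-only wells without cells; nearly all actives have a fitted effect of over 55% in size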
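Compounds were tested in concentration-response format on HT-1080-NT cells for 48 hours at 37 degrees C. Cell viability came from CellTiter-Glo luminescence; curves were classified by r2, response magnitude and activity.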
DT40 TDP1 CPT – DT40-hTDP1 cell growth loss with CPT | Potency, µM (doses to about 46.2 µM), without a hit: top-dose activity change, negative = growth inhibition, hits mostly inhibitors | AID 686979 | 12% of 420,000 active | chicken DT40 Tdp1-/-;hTDP1 cells + 20 nM CPT, ATP luminescence, 48 h; also: potency is read from the fitted curve at half-maximal effect; nearly all actives have a fitted effect of over 55% in size
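Cell growth measured by CellTiter-Glo luminescence after a minimum 48 h, 37 C compound exposure with 20 nM CPT in Tdp1-knockout DT40 cells stably expressing hTDP1, seeded 400/well; qHTS titration format.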
DT40 TDP1 no CPT – qHTS for Inhibitors of human tyrosyl-DNA phosphodiesterase 1 (TDP1): qHTS in cells in absence of CPT. DT40 Tdp1-/- hTDP1 cells, no CPT, ATP luminescence, 48 h. Potency, µM (titrated, usually from 46.2 µM), without a hit: at the top dose activity change, negative = growth inhibition, actives largely listed as inhibitors. 15% of 420,000 active. AID 686978, 2013; also: potency is read from the fitted curve at half-maximal effect; nearly all actives have a fitted effect of over 55% in size
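Chicken DT40 Tdp1-/- cells complemented with human TDP1, screened without camptothecin (DMSO vehicle only), 400 cells/well. Compounds pin-transferred, cells incubated at 37 °C for at least 48 hr. Growth read as ATP-dependent luminescence (CellTiter-Glo, 30 min at RT).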
IL-1B inflam inh – inflammasome signaling inhibition, IL-1 beta readout; activity change, % at 57.5 µM; THP-1 LPS/ATP IL-1B secretion, AlphaLISA, 16 h; stronger effect = lower value; 4.7% of 360,000 active; AID 743279; in the data active = activity change below about -50%; inconclusive = mostly about -30% to -49%
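Secreted IL-1B measured by AlphaLISA bead assay after 16 h compound exposure of THP-1 cells; compounds (final up to 57.5 uM) added 1 h before LPS (250 ng/mL) and ATP (1.25 mM) stimulation; lower signal means less secretion.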
HT1080 IDH1KD tx – toxicity to HT-1080 IDH1 knockdown cells (counter line). 2% of 360,000 active. AID 686971. HT-1080 IDH1 knockdown viability, ATP luminescence, 48 h. Potency, µM (series often up to 46.1 µM), inactives show top-dose activity, negative = toxicity, actives largely listed as cytotoxic;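 also: potency is read from the fitted curve at half-maximal effect; 0% = DMSO wells and -100% = cell-free medium wells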
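Using the IDH1-knockdown HT-1080 line run in the same batch and compound series as the NT line, viability after 48 h at 37 °C was determined by CellTiter-Glo luminescence and expressed as % activity.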
Numbers without * were called inactive; [ ] = dose if it differs, or a comment. Unless noted, calls follow the shape of the dose curve; as a rule, active = well fitted curve in the direction sought with a large enough effect; inconclusive = small, poorly fitted or top-dose-only effect, or another doubt; inactive = no such curve, though single readings can be large; an effect the other way counts as inactive or inconclusive. Unless noted, % is scaled to controls: 0 for no effect and ±100 for the full control effect.

`COC(=O)c1n[nH]nc1-c1ccccc1` gave uPA surface inh 1%, HT1080NT lethal 1%, DT40 TDP1 CPT -21%, DT40 TDP1 no CPT 0%, IL-1B inflam inh 0 and HT1080 IDH1KD tx 7%.
Screening CCCCN(C(=O)c1cc(S(=O)(=O)N2CCCCCC2)ccc1OC)c1ccccc1 returned uPA surface inh 1%, HT1080NT lethal -6%, DT40 TDP1 CPT inconclusive, DT40 TDP1 no CPT inconclusive, IL-1B inflam inh -81* and HT1080 IDH1KD tx inconclusive.
CCCCCCCCCCOC(=O)Cn1c(COc2ccccc2OC)[n+](C)c2ccccc21 was read as uPA surface inh -15%, HT1080NT lethal 15µM*, DT40 TDP1 CPT 1µM*, DT40 TDP1 no CPT 1.3µM*, IL-1B inflam inh -91* and HT1080 IDH1KD tx 21µM*.
For CCCCCCCCN1C(=O)[C@H](CC(=O)NCc2cccs2)C[C@@]2(C(=O)OC)CC(C)(C)CC=C12 the results were HT1080NT lethal inconclusive, DT40 TDP1 CPT 15µM*, DT40 TDP1 no CPT 8.2µM*, IL-1B inflam inh inconclusive and HT1080 IDH1KD tx inconclusive.
`O=C(Nc1ccc(Cl)cc1)Nc1ccc(N2CCCC2)c(S(=O)(=O)Nc2ccccc2Cl)c1` gave uPA surface inh -11%, HT1080NT lethal inconclusive, DT40 TDP1 CPT 5.2µM*, DT40 TDP1 no CPT 5.2µM*, IL-1B inflam inh -52* and HT1080 IDH1KD tx 6.5µM*.
COC(=O)[C@@H]1CCCN1C(=O)c1c(OC)cc(=O)n2c1CCN(Cc1ccc3cccnc3c1)CC2 was read as DT40 TDP1 CPT 0% and DT40 TDP1 no CPT -4%.
Cc1ccc(/C=N/Nc2cccc3cccnc23)c(O)c1 was read as HT1080NT lethal -2%[9.24 µM], DT40 TDP1 CPT -7%, DT40 TDP1 no CPT inconclusive, IL-1B inflam inh 0 and HT1080 IDH1KD tx inconclusive.
CN1CCC(Oc2ccccc2Sc2ccccc2)CC1 was read as uPA surface inh -6%, HT1080NT lethal inconclusive, DT40 TDP1 CPT inconclusive, DT40 TDP1 no CPT 16µM* and HT1080 IDH1KD tx -5%.
Screening C/C(=N\NC(=O)c1csc2ccccc12)c1ccc(O)cc1 returned uPA surface inh -3%, HT1080NT lethal -1%, DT40 TDP1 CPT inconclusive, DT40 TDP1 no CPT 9.2µM*, IL-1B inflam inh -8 and HT1080 IDH1KD tx 1%.
For Cn1c(=O)c2c(-c3ccccc3)n3c4ccccc4nc(-c4ccccc4)c3c2n(C)c1=O the results were DT40 TDP1 CPT inconclusive and DT40 TDP1 no CPT 15µM*.
CC1(C)CC(=O)C2=C(C1)OC(N)=C(C#N)C2c1ccoc1 (configuration not stated) was read as uPA surface inh 1%, HT1080NT lethal 3%, DT40 TDP1 CPT 1%, DT40 TDP1 no CPT 13%, IL-1B inflam inh 19 and HT1080 IDH1KD tx 2%.
Screening O=C(Cc1ccccc1F)Nc1cc(S(=O)(=O)N2CCCCC2)ccc1N1CCOCC1 returned HT1080NT lethal -1%, DT40 TDP1 CPT 21µM*, DT40 TDP1 no CPT 16µM*, IL-1B inflam inh 3 and HT1080 IDH1KD tx 1%.
CCOC(=O)C(NC(=O)c1cccc(Cl)c1)(OCc1ccc(F)cc1)C(F)(F)F (configuration not stated) was read as uPA surface inh -13%, HT1080NT lethal inconclusive, DT40 TDP1 CPT inconclusive, DT40 TDP1 no CPT inconclusive, IL-1B inflam inh -100* and HT1080 IDH1KD tx inconclusive.
`COC(=O)c1ccc([N+](=O)[O-])cc1N1C(=O)C2C3CCC(C3)C2C1=O` (configuration not stated) gave uPA surface inh -8%, HT1080NT lethal 8%, DT40 TDP1 CPT -25%, DT40 TDP1 no CPT -19%, IL-1B inflam inh 0 and HT1080 IDH1KD tx 7%.
COc1ccc(S(=O)(=O)N2CCCCCC2)cc1NC(=O)Cc1ccccc1 was read as uPA surface inh -1%, HT1080NT lethal 0%, DT40 TDP1 CPT 3%, DT40 TDP1 no CPT 9%, IL-1B inflam inh 16 and HT1080 IDH1KD tx 4%.
Screening Cc1cccc(Nc2nc(N)c([N+](=O)[O-])c(N3CCN(C)CC3)n2)c1 returned uPA surface inh -3%, HT1080NT lethal -6%, DT40 TDP1 CPT inconclusive, DT40 TDP1 no CPT inconclusive, IL-1B inflam inh inconclusive and HT1080 IDH1KD tx 0%.
`COc1ccc(CCNC(=O)c2[nH]c(C)c(C(C)=O)c2C)cc1OC` gave uPA surface inh -2%, HT1080NT lethal 17%, DT40 TDP1 CPT -7%, DT40 TDP1 no CPT -16%, IL-1B inflam inh -13 and HT1080 IDH1KD tx 12%.
Screening CN(C)/C=C1\C=Cc2ccccc21 returned DT40 TDP1 CPT inconclusive and DT40 TDP1 no CPT 13µM*.
For Cc1ccc(-n2nc(C)c3c(C(=O)O)cc(C)nc32)cc1 the results were DT40 TDP1 CPT 6% and DT40 TDP1 no CPT 7%.
`CC1=C(C(=O)OCCOc2ccccc2)C(c2coc3ccccc3c2=O)C2=C(CCCC2=O)N1` (configuration not stated) gave uPA surface inh -9%, HT1080NT lethal 2%, DT40 TDP1 CPT -13%, DT40 TDP1 no CPT inconclusive, IL-1B inflam inh 18 and HT1080 IDH1KD tx 6%.
Screening O=C(NCc1ccc(F)cc1)c1ccc2c(c1)nc1n2CCCCC1 returned DT40 TDP1 CPT -29% and DT40 TDP1 no CPT inconclusive.
CCCOc1ccccc1/C=C1/C(=O)ON=C1C was read as uPA surface inh 9%, HT1080NT lethal 6%, DT40 TDP1 CPT inconclusive, DT40 TDP1 no CPT inconclusive, IL-1B inflam inh -52* and HT1080 IDH1KD tx 3%.
For COc1cc(NC(=O)c2ccccc2)c(OC)cc1NC(=O)CSc1[nH]c(=O)cc(C)c1C#N the results were uPA surface inh -15%, HT1080NT lethal inconclusive, DT40 TDP1 CPT 3.7µM*, DT40 TDP1 no CPT 2.3µM*, IL-1B inflam inh 35 and HT1080 IDH1KD tx inconclusive.
C=CCOc1ccccc1CN(C(=O)CCl)c1ccc2c(c1)OCO2 was read as uPA surface inh -1%, HT1080NT lethal 3.7µM*, DT40 TDP1 CPT 18µM*, DT40 TDP1 no CPT 10µM*, IL-1B inflam inh -106* and HT1080 IDH1KD tx 2.6µM*.
Screening Cc1ccc(CN2Cc3cccc4c3[C@@H](CC2=O)[C@H](O)[C@H](O)C4)cc1 returned uPA surface inh 19%, HT1080NT lethal 8%, DT40 TDP1 CPT -3%, DT40 TDP1 no CPT -7%, IL-1B inflam inh 4 and HT1080 IDH1KD tx 10%.
